Shown are actives, neighbours in structure and some others; about 27% of the full set was active somewhere.
CYP2C9 inhib: blocks human cytochrome P450 2C9; inhibition, % at 5 µM; P11712; CYP2C9 Supersomes, luciferin-H conversion, luminescence; hit rate 20% among 96,000;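 active means blocking of liver enzyme CYP2C9 beyond about 50% at 5 µM, limit read from the data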
Target sequence (P11712 whole entry, looked up): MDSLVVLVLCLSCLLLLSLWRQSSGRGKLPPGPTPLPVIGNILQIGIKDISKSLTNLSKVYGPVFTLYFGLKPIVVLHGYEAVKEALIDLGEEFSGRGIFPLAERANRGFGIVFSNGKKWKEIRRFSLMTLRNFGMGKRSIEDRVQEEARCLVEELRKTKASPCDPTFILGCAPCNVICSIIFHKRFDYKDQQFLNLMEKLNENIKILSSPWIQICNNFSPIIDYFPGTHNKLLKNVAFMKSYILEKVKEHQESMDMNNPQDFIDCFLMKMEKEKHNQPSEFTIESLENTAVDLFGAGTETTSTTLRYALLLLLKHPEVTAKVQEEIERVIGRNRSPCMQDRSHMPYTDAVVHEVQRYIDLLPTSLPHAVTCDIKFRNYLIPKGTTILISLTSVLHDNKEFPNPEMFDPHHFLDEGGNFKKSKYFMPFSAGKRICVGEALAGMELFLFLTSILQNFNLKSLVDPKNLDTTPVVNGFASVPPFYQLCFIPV
CYP2C19 activ: cytochrome P450 2C19 (human) activation. P33261. recombinant CYP2C19, luciferin-H EGE luminescence; active compounds read high; 0 = fully inhibited enzyme, 1 = untreated enzyme. activation factor at 5 µM. 96,000 tested, under 10 active;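 active means activation factor of at least 2 at 5 µM in the primary screen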;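 further: 0 = wells with 2.5 mM tranylcypromine and 1 = vehicle-only wells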
Cav3 T inh: inhibitors of human Cav3.2 T-type calcium channel; O95180; Cav3.2-expressing cells, Fluo-4 calcium fluorescence FDSS; active compounds read low; B-score at 10 µM; hit rate 4% among 100,000;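 active means single-dose well whose peak fluorescence ratio is a statistical outlier from its plate by either plate-standardised score or position-corrected B-score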
CYP2C19 inhib: inhibitors of human CYP2C19. CYP2C19 Supersomes, luciferin-H EGE luminescence, 30 min. inhibition, % at 5 µM. hit rate 21% among 96,000. AID 778;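 active means CYP2C19 inhibition above a set limit at 5 µM in the primary screen, cut at about 50% in these data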;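 further: plate controls were negative control wells for no effect and 2.5 mM tranylcypromine positive control for full effect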
CYP2C9 activ: activators of human CYP2C9; P11712; recombinant CYP2C9, luciferin-H conversion, luminescence; active compounds read high; factor 1 = untreated enzyme, 0 = blocked; activation factor at 5 µM; hit rate 1.4% among 96,000;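 active means activation factor of 2 or more for CYP2C9 at a 5 µM dose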;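 further: 0 = sulfaphenazole-blocked wells and 1 = vehicle-only wells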
Active calls of the source: *; . = not tested or not shown.

SMILES | CYP2C9 inhib | CYP2C19 activ | Cav3 T inh | CYP2C19 inhib | CYP2C9 activ
Cc1cccc(-n2nnc(C(=O)N3CCc4ccccc4C3)c2N)c1 | -223 | 0.9 | -4.7* | 12 | 3.2*
O=C(Nc1ccccc1)c1ccc(S(=O)(=O)N2CCOCC2)cc1 | 13 | 0.9 | 0.51 | 7 | 0.9
Cc1ccsc1/C=N/NC(=O)CSCc1ccc(Cl)cc1 | 22 | 0.5 | -5.2* | 51* | 0.8
CCCCCCCCCn1c2c(c(=N)c3c1CCC3)CCC2 | . | . | -6.2* | . | .
CCCNc1nc2c(c(=O)n(C)c(=O)n2C)n1Cc1ccc(F)cc1 | 19 | 0.7 | 0.4 | 33 | 0.8
Cc1ccccc1NS(=O)(=O)c1ccc(C2CNC(=O)C2)cc1 (stereo unspecified) | 47 | 0.4 | 0.004 | 56* | 0.5
Cc1cc(C)n2c(SC/C(O)=C(\C#N)c3nc4ccccc4[nH]3)nnc2n1 | 30 | 0.8 | -0.67 | 16 | 0.7
CCCCCCCCCCCC(=O)c1c(O)cccc1O | . | . | 0.23 | . | .
O=C(COC(=O)c1ccc(S(=O)(=O)Nc2ccccc2)cc1)NCCN1C(=O)CSC1=O | 81* | 0.4 | -0.0055 | 62* | 0.2
Cc1nc2c(C(=O)NCCC3=CCCCC3)c[nH]n2c(=O)c1Cl | 56* | 1.1 | -4.3 | -8 | 0.4
CC(C)n1c(C(=O)OCC(=O)NCc2ccc3c(c2)OCO3)cc2sccc21 | 86* | 0.6 | -3.3* | 42 | 0.1
O=C(c1ccco1)N1CCN(c2nc3ccccc3c(=O)n2-c2ccccc2)CC1 | 67* | 0.7 | -0.22 | 30 | 0.3
O=c1cc(CN2CCN(S(=O)(=O)c3ccc4c(c3)OCCO4)CC2)c2ccc(O)cc2o1 | 66* | 1.1 | 0.028 | -10 | 0.3
CC(=NC1CC1)c1c(-c2ccccc2)[nH]n(-c2nc3ccccc3s2)c1=O | 28 | 1.1 | 0.37 | -6 | 0.7
CCOC(=O)C1=C(C)NC2=C(C(=O)CCC2)C1c1cccnc1 (stereo unspecified) | 32 | 0.7 | -1.6 | 35 | 0.7
C=CCOc1c2ccc(C(=O)NCCc3ccc(C)cc3)cc2nn1C | 20 | 0.9 | 1 | 13 | 0.8
CC(=O)N1CCC(Nc2ccc(C)cc2)CC1 | 54* | 0.9 | -0.81 | 6 | 0.5
CCn1c2ccccc2c2cc(NC(=O)CSc3nnc(-c4ccc(OC)cc4)n3N)ccc21 | 24 | 0.8 | -0.046 | 18 | 0.8
Cc1cccc(-c2nnc3sc(-c4ccccc4C)nn23)c1 | 81* | 0.1 | -1.4 | 89* | 0.2
CCCCSc1c(C)c2cc3c(cc2[nH]c1=O)OCO3 | 12 | 0.1 | 1.1 | 86* | 0.9
CCC(C)(C)n1nnnc1CN1CCc2ccccc21 | 13 | 0.4 | 0.79 | 61* | 0.9
Cn1c(=O)c2c(nc(CN3CCc4ccccc4C3)n2CC(=O)c2ccccc2)n(C)c1=O | . | . | -1.5 | . | .
CCN(CC)CCN1C(=O)c2ccccc2NC1c1cc(OC)c(OC)c(OC)c1 (stereo unspecified) | -9 | 1 | -0.51 | -2 | 1.1
COc1ccc(CNc2nc3ccccc3n2CCN2CCCCC2)c(OC)c1 | 8 | 0.9 | -1.1 | 10 | 0.9
O=C(O)CN1CCN(Cc2ccccc2Cl)C1=O | . | . | 0.28 | . | .
SMILES | CYP2C9 inhib | CYP2C19 activ | Cav3 T inh | CYP2C19 inhib | CYP2C9 activ
Cc1ccc(Oc2ccc(/C=N/O)cn2)cc1 | 13 | 0.9 | 0.68 | 8 | 0.9
CC(=O)c1c(C)[nH]c(C(=O)CSc2nnc(-c3cccs3)n2Cc2ccccc2)c1C | 72* | 0.3 | -2.7 | 73* | 0.3
CCOc1ccc2[nH]c(S(=O)(=O)CC)nc2c1Cl | 36 | 1.1 | 0.98 | -14 | 0.6
O=C(O)c1cc([N+](=O)[O-])ccc1C(=O)Nc1ccccc1 | -10 | 1 | -0.022 | 4 | 1.1
CCOc1ccc(Br)cc1S(=O)(=O)N1CCCC1 | . | . | -0.28 | . | .
CCOC(=O)c1cc2occc2n1CC(=O)N1CCCc2ccccc21 | 87* | 0 | -0.26 | 96* | 0.1
O=C1CCc2cc(S(=O)(=O)NC(Cc3ccccc3)C(=O)NC3CCCC3)ccc2N1 (stereo unspecified) | 15 | 0.9 | 0.0024 | 11 | 0.8
CCOc1ccc(OCC)c(NC(=O)C2CCCN(S(=O)(=O)c3c(C)n[nH]c3C)C2)c1 (stereo unspecified) | 64* | 0.5 | 1.1 | 45 | 0.4
CCc1nc2c3cnn(-c4cc(Cl)ccc4C)c3ncn2n1 | 7 | 0.1 | 1 | 85* | 0.9
CCCC1CC(C)(C(=O)CSc2n[nH]c(-c3ccccc3)n2)OC1=O (stereo unspecified) | 42 | 0.5 | -0.67 | 50 | 0.6
Cc1noc(/C=C/N(C)C)c1S(=O)(=O)N1CCCC(C(=O)NCc2ccccc2Cl)C1 (stereo unspecified) | 78* | 0.8 | . | 24 | 0.2
CCc1ccc2oc(=O)cc(CN3CCOCC3)c2c1 | 29 | 0.4 | 2.3 | 65* | 0.7
Cn1c(=O)n(C)c2cc([N+](=O)[O-])c(N3CCN(C(=O)c4ccc(Cl)cc4)CC3)cc21 | 27 | 1 | 0.91 | 2 | 0.7
COc1ccc(CNC(=O)c2ccc(NC(=O)C3CCCO3)cc2)cc1 (stereo unspecified) | 6 | 1 | 0.13 | -1 | 0.9
O=C(Cn1c(=O)n(-c2ccccc2)c(=O)n1CC(=O)N1CCCCC1)N1CCCCC1 | 4 | 1 | 0.62 | 2 | 1
C=C(C)C1CC=C(C)/C(=N/NC(=O)c2ccc(NC(=O)c3cccc(C)c3)cc2)C1 (stereo unspecified) | 62* | 0.4 | . | 59* | 0.4
O=C(Cc1ccccc1)N/N=C\c1ccc(Br)o1 | -1 | 0.7 | 0.058 | 30 | 1
CCn1c2ccccc2c2cc(N)ccc21 | 19 | 0.1 | -0.13 | 93* | 0.8
O=C(CSCC(=O)N1CCCCC1)Nc1nc(-c2ccc(Cl)s2)cs1 | 47 | 0.4 | -5.2* | 58* | 0.5
COC(=O)C1CCN(S(=O)(=O)Cc2ccccc2)CC1 | -13 | 0.4 | 0.92 | 63* | 1.1
Cn1cnnc1SCc1ccc(C(=O)n2ncc(C#N)c2N)cc1 | -5 | 1 | 0.37 | -3 | 1
C#Cc1ccc([C@@H]2C=C(C(=O)N3CCN(Cc4ccc5c(c4)OCO5)CC3)O[C@H](OCC)[C@H]2CCCO)cc1 | . | . | -1.8 | . | .
CCN1CCN(c2nc(C)c3c(n2)CCCC3=O)CC1 | 12 | 1.2 | 1 | -18 | 0.9
COc1ccc(N2CCN(C(CNS(=O)(=O)c3cccs3)c3cccnc3)CC2)cc1 (stereo unspecified) | 56* | 0.3 | 0.89 | 69* | 0.4
COc1ccc(C2CC(=O)c3cnc(NC(=O)c4ccccc4)nc3C2)c(OC)c1 (stereo unspecified) | 48 | 0.5 | -3.3* | 47 | 0.5

Source: PubChem
